About 210 (10%) of roughly 2,100 compounds were called active. Another 53% or so got no clear call; they are omitted. Calls follow the shape of the dose curve; as a rule, active = well fitted inhibition curve with a large enough effect; inconclusive = small, poorly fitted or top-dose-only effect, or effect the other way; inactive = no such curve, though single readings can be large or run the other way. The list shows a part of the results. Where a call stands in place of a potency, no number is given.
Experiment: IN Cell qHTS Assay for Inhibitors of the mTORC1 Signaling Pathway in MEF (Tsc2-/-, p53-/-) Cells: Sytravon; also: nearly all actives have a fitted effect of over 60% in size
Conditions: phospho-rpS6 immunofluorescence, 24 h; series mostly up to 38.3 µM
Procedure, shortened: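 Tsc2-/-, p53-/- MEFs (empty-vector) treated with compound 24 h at 37 degree Celsius, then fixed and stained for phospho-rpS6 Ser235/236 (Alexa-488) plus Hoechst. Reported as % positive cells, thresholds set against 7.5 nM rapamycin and DMSO wells.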
Potency is read from the fitted curve at half-maximal effect.

Structure (SMILES)	Potency
O=S(=O)(c1ccccc1)c1nc(-c2cccs2)oc1SCc1ccccc1F	inactive
CCN(C(=O)CN1C(=O)c2ccccc2Sc2ccc(C(=O)OC)cc21)c1cccc(C)c1	inactive
O=C(NCCCc1nc2ccccc2n1Cc1ccc(Cl)cc1)c1ccco1	inactive
CCOc1ccc(-c2cc(NC(=O)c3ccc(C)cc3)c(C(=O)OC)s2)cc1	inactive
Cc1ccccc1Nc1c(-c2cccc(N(C)C)c2)nc2ccc(Br)cn12	inactive
Oc1ccccc1-c1nc(-c2cccs2)c(-c2cccs2)[nH]1	inactive
CC(C)c1ccc(CNCCSc2nnnn2C)cc1	inactive
CCOC(=O)c1c(C)[nH]c(CCC(=O)NCc2ccc(OC)cc2OC)c1C	inactive
O=C(NCc1ccccc1Cl)c1nnc(Cc2cccc(F)c2)o1	inactive
COc1ccc(NC(=O)CCCN2C(=O)CCn3nc(-c4cn(C)c5ccccc45)cc32)cc1	inactive
CCCCN1C(=O)c2[nH]nc(-c3ccccc3O)c2C1c1cccc(OCc2ccccc2)c1 (centres undefined)	20.7 µM (active)
Cn1c(=O)c2c(-c3ccc(Br)cc3)n(Cc3ccc(F)cc3)cc2n(C)c1=O	inactive
COc1ccc(OC)c(NS(=O)(=O)c2ccc3c(c2)C(C)(C)C(=O)N3C)c1	inactive
COc1cc(/C=C/c2nc(C#N)c(N3CCCCCC3)o2)cc(OC)c1OC	inactive
COc1ccc(CNC(=O)CCCc2cn(C)c3ccccc23)c(OC)c1	inactive
CCCCOc1cccc(NC(=O)c2cccc(C(=O)Nc3cccc(OCCCC)c3)c2)c1	11.7 µM (active)
CCCn1c(=O)sc2cc(NC(=O)c3ccc(OC)c(Br)c3)ccc21	inactive
CC(=O)c1cccc(NC(c2ccc(F)cc2)c2nnc(-c3ccccc3)o2)c1 (centres undefined)	inactive
CS(=O)(=O)N(CC(=O)NCCc1ccccc1)c1cc(C(F)(F)F)ccc1Cl	8.26 µM (active)
CCCc1cc(N2CCN(c3ccccc3)CC2)n2cnnc2n1	inactive
CCN(CC)CCn1c(=N)n(CCOc2ccccc2Cl)c2ccccc21	3.69 µM (active)
CCCN1CCN(CCCNC(=O)c2cc3c(s2)-c2c(C)cccc2OC3)CC1	18.5 µM (active)

Structure (SMILES)	Potency
CCC1CCCCN1CCCNC(=O)c1cc2c(Cl)nc3ccccc3c2s1 (centres undefined)	14.7 µM (active)
Cc1ccc(NC(=O)c2ccc(F)c(S(=O)(=O)NCCc3ccccc3)c2)cc1F	inactive
COc1ccc(N2CCN(C(=O)CSCc3ccc(C)cc3)CC2)cc1	inactive
COc1ccc(/C=C/c2nc(C#N)c(NC3CCCCC3)o2)cc1OC	inactive
COc1ccc(OC2CCN(S(=O)(=O)c3ccc(OC)cc3)CC2)cc1	inactive
Cc1nc2scc(C)n2c(=O)c1S(=O)(=O)Nc1ccc(N2CCN(S(C)(=O)=O)CC2)cc1	inactive
CCN(C(=O)c1cc2c(=O)oc3ccc(C)cc3c2s1)c1ccccc1F	inactive
COc1ccc(C(=O)c2cn(Cc3cccc(C)c3)c3cc4c(cc3c2=O)OCO4)cc1	inactive
COc1ccc(Nc2cc(C(=O)NCCCN(C)Cc3ccccc3)c3ccccc3n2)cc1OC	inactive
Cc1cccc(CC(=O)Nc2ccc3nc(N4CCC(C)CC4)cc(C)c3c2)c1	inactive
Cc1ccccc1NC(=O)Cn1c(=O)n(-c2ccc(CC(=O)NCC3CCCO3)cc2)c(=O)c2ccccc21 (centres undefined)	inactive
COc1cccc(CNC(=O)CCn2cccn2)c1	inactive
Cc1ccc(CCNC(=O)c2c3c(nc4ccccc24)C(=O)N(C2CCCCC2)C3)cc1	inactive
COc1ccccc1Oc1nc2c(C)cccn2c(=O)c1/C=C(\C#N)c1nc2ccccc2[nH]1	inactive
CCOC(=O)c1ccccc1Nc1cc(C)nc2nc(-c3ccco3)nn12	inactive
CC1=C(C(=O)OCC2CCCCC2)C(c2ccc(Cl)cc2)CC(=O)N1 (centres undefined)	inactive
O=C(NCCCN1CCN(c2ccccc2F)CC1)c1nnc(Cc2ccc(Cl)cc2Cl)o1	inactive
CCOC(=O)Cn1c(=O)c2c(nc(N3CCOCC3)n2Cc2ccccc2)n(C)c1=O	8.26 µM (active)
CN(C)c1ccc(/C=C(\C#N)c2nc(-c3ccc(Cl)c(Cl)c3)cs2)cc1	inactive
CCCCCn1c(-c2cccc(C)c2)nc2ccccc21	inactive
Cc1nn(C(C)C(=O)NC2CCC(C)CC2)c(=O)c2c1sc1ccccc12 (centres undefined)	5.21 µM (active)
Cc1cccc(NC(=O)c2oc3ccc(S(=O)(=O)N4CCC5(CC4)OCCO5)cc3c2C)c1C	inactive

Structure (SMILES)	Potency
CC(C)OCCCN1C(=O)c2[nH]nc(-c3ccccc3O)c2C1c1ccc(OCc2ccccc2)cc1 (centres undefined)	18.5 µM (active)
Cc1c(C(=O)OC2CCC(C)CC2)[nH]c2c1C(=O)CC(c1ccc(F)cc1)C2 (centres undefined)	inactive
CCS(=O)(=O)c1oc(-c2ccc(F)cc2)nc1S(=O)(=O)c1ccc(Br)cc1	2.93 µM (active)
Cc1ccc(NC(=O)c2cc(S(=O)(=O)NCCC3=CCCCC3)ccc2F)cc1C	inactive
COCCn1c(=O)[nH]c2cc(C(=O)N3CCN(c4ccc(Cl)cc4)CC3)ccc2c1=O	inactive
COc1c(C)cc(Br)cc1C(=O)Nc1ccc(-c2nc3ncccc3o2)cc1	inactive
COc1ccc(-c2nc(S(=O)(=O)c3ccc(C)cc3)c(N3CCCCC3)o2)cc1	13.1 µM (active)
CC(C)c1ccc(NC(=O)c2cc(S(=O)(=O)NCCC3=CCCCC3)ccc2F)cc1	inactive
COc1cccc(C2=CC(c3cc(Br)ccc3F)n3nnnc3N2)c1 (centres undefined)	inactive
COc1ccc(Cl)cc1NC(=O)c1c(NCc2cccnc2)sc2c1CCC(C)C2 (centres undefined)	inactive
CCN(Cc1ccccc1)Cc1c(O)ccc2oc(C)c(C(=O)Nc3ccc(C)cc3C)c12	inactive
Oc1cccc(Nc2nc(-c3ccccc3)nc3ccccc23)c1	inactive
COc1ccc(N2C(=O)CCSC23C(=O)N(Cc2ccc(F)cc2)c2ccccc23)cc1Cl (centres undefined)	inactive
CC(=O)c1ccc(N2CCN(c3ncnc4c3c(-c3ccccc3)cn4-c3cccc(C)c3)CC2)cc1	inactive
COc1ccc(CNc2oc(COc3cccc(C)c3)nc2C#N)cc1	3.69 µM (active)
CCCNC(=O)c1ccc2c(c1)N=C(CCC)c1ccccc1S2	inactive
COc1ccc(CNC(=O)c2cc(-c3ccc(OC)c(OC)c3)nc3n[nH]c(-c4ccc(C)cc4)c23)cc1	14.7 µM (active)
O=C(NCc1ccccc1Cl)c1cnc(N2CCCCC2)c2ccccc12	inactive
O=C1c2[nH]nc(-c3ccccc3O)c2C(c2ccc(Cl)cc2)N1Cc1ccco1 (centres undefined)	inactive
Cc1cccc(C)c1Nc1c(-c2ccsc2)nc2cccc(C)n12	inactive
